Outcome and AC50 data for 36 compounds are collected here from PubChem BioAssay (EPA / NIEHS).

Results filed as inconclusive are left out. Activity calls are given as the source filed them. The calls were made as follows: active = hit-call score of the fitted dose curve at least 0.9, where 1 is the maximum; inconclusive = response in the unintended direction; inactive = score below 0.9.

Test [1] relates to turtle Androgen Receptor (AR), gene 101947425. As to the kind of experiment: ATG_trAR_XSP1: Attagene TRANS-FACTORIAL Multi-Species (XSP1) HepG2 Assay for turtle Androgen Receptor (AR) (AID 2283786). A digest of the protocol: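 Partial androgen stimulation is provided by 3 nM 6-alpha-fluorotestosterone in a multi-species trans-factorial panel expressing a turtle AR–GAL4 fusion in HepG2. After 24 h, reporter mRNA is measured by RT-PCR and capillary electrophoresis and fitted upward against DMSO.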

For test [2], the target named is Estrogen receptor beta (Homo sapiens) (UniProt Q92731). As to the kind of experiment: ATG_hERb_XSP1: Attagene TRANS-FACTORIAL Multi-Species (XSP1) HepG2 Assay for human Estrogen Receptor (ESR2) (AID 2283788). A digest of the protocol: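 Multiplexed trans-activation in transfected HepG2: ERβ-Gal4 reporter transcripts after 24 h treatment, detected by RT-PCR plus capillary electrophoresis.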
Chain of Estrogen receptor beta (Homo sapiens) (Q92731 whole entry, looked up, the tested form may be a part): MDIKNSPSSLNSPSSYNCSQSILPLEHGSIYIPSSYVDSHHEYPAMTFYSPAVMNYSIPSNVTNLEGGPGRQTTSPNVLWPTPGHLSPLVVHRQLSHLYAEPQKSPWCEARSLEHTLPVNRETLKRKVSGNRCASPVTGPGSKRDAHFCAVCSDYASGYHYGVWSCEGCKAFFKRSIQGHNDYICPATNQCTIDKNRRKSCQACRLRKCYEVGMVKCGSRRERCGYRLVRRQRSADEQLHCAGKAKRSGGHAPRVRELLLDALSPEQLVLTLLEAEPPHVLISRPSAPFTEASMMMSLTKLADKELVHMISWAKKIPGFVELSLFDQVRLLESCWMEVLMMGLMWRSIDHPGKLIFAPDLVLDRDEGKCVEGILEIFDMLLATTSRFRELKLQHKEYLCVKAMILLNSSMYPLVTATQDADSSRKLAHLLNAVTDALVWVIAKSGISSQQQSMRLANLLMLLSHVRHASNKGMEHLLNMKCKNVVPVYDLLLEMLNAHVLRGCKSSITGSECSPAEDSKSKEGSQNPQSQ

Test [3] deals with zebrafish Peroxisome Proliferator-activated Receptor gamma (PPARg), gene 557037. The test is described as follows: ATG_zfPPARg_XSP1: Attagene TRANS-FACTORIAL Multi-Species (XSP1) HepG2 Assay for zebrafish Peroxisome Proliferator-activated Receptor gamma (PPARg) (AID 2283801). The gist of the method: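 Trans-activation readout of chimeric zebrafish PPARg–GAL4 in transiently transfected human HepG2 cells, 24 h chemical exposure (medium includes 3 nM 6-alpha-fluorotestosterone). Reporter transcripts measured by RT-PCR and capillary electrophoresis, fitted as gain over DMSO.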

The nature of test [4]: ATG_M_19_XSP1: Attagene TRANS-FACTORIAL Multi-Species (XSP1) HepG2 Assay for M19 Transcription Factor (Internal Marker) (AID 2283798). The gist of the method:
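Readout is reporter mRNA induction quantified via RT-PCR, 6-FAM labeling, HpaI digestion and capillary electrophoresis, fitted in the positive direction versus DMSO baseline. Transfected HepG2 cells exposed 24 h, medium including 3 nM 6-alpha-fluorotestosterone.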

The target in test [5] is GAL4 Transcription Factor (Internal Marker), GAL4 (gene 855828) (UniProt P04386). As to the kind of experiment: ATG_GAL4_XSP1: Attagene TRANS-FACTORIAL Multi-Species (XSP1) HepG2 Assay for GAL4 Transcription Factor (Internal Marker) (AID 2283789). A digest of the protocol: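 This background-control endpoint measures GAL4-driven reporter mRNA via RT-PCR and capillary electrophoresis of labelled fragments. Transiently transfected HepG2 cells were treated 24 h, with 3 nM 6-alpha-fluorotestosterone included, and gain-of-signal was fitted against DMSO.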
Chain of GAL4 Transcription Factor (Internal Marker), GAL4 (gene 855828) (P04386 whole entry, looked up, the tested form may be a part): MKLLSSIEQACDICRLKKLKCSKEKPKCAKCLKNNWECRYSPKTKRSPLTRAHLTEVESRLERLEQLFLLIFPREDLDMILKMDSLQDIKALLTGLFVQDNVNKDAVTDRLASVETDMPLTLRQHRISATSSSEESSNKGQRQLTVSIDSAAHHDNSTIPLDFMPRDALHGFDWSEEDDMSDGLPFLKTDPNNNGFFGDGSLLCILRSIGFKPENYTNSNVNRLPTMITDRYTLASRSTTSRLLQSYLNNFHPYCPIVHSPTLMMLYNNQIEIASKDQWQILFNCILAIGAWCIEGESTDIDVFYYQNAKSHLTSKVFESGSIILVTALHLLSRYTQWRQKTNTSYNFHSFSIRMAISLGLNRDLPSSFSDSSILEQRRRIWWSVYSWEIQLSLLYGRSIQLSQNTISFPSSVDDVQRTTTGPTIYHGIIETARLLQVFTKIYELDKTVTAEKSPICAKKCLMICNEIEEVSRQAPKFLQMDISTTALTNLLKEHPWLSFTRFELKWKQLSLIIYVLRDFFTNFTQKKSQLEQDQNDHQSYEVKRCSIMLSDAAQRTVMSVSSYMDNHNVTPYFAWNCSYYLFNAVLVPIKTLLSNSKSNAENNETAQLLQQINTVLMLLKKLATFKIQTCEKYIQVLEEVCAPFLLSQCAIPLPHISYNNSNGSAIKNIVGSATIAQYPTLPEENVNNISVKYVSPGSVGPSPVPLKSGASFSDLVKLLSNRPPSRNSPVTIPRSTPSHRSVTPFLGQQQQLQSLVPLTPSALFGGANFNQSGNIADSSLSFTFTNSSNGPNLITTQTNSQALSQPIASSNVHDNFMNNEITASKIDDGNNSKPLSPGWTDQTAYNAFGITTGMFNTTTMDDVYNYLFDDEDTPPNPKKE

Test [6] in a line: STM_H9_NormalizedViability: Cytotoxicity Assessment at 120 hours in the Stemina devTOX quickPredict H9 human embryonic stem cell (hESC)-based Assay (AID 2283784). A digest of the protocol: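 Viability endpoint: background-corrected CellTiter-Fluor RFU expressed relative to the 0.1% DMSO mean on each plate. Undifferentiated H9 cells were treated with daily re-dosing and media change, and loss of signal was fitted.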

In test [7] the target is AR (gene 367) (UniProt P10275). As to the kind of experiment: ACEA_AR_antagonist_80hr: ACEA Biosciences xCELLigence Real-Time Cell Analysis on Androgen Receptor Antagonism for Proliferation (AID 2283787).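 Also: 22Rv1 human prostate cancer cells with growth followed by electrical impedance; hits lower the impedance growth signal relative to DMSO.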 A digest of the protocol:
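Using 22Rv1 cells held in assay medium, we dosed compounds (100 uM maximum final, 1:4 serial, eight points, 0.5% DMSO at top) and recorded cell-electrode impedance; the 80 hr timepoint was analyzed against DMSO.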

Test [8] can be described thus: ACEA_ER_AUC_viability: ACEA Biosciences xCELLigence Real-Time Cell Analysis on Estrogen Receptor Agonism for Viability (AID 2283782).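 Also: hit means loss of impedance signal meaning reduced cell growth or viability.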 A digest of the protocol: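 Continuous-exposure impedance cell analysis uses T-47D cells in charcoal-stripped serum, eight 1:4 dilutions topping at 100 uM final, biological duplicate. Area under the growth curve at 80 h is fitted against DMSO baseline.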

The target of test [9] is AR (gene 367) (UniProt P10275). The test is described as follows: ACEA_AR_agonist_80hr: ACEA Biosciences xCELLigence Real-Time Cell Analysis on Androgen Receptor Agonism for Proliferation (AID 2283783).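 Also: hits increase impedance growth signal above DMSO baseline.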 A digest of the protocol:
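Real-time cell-growth kinetics were recorded by electrode impedance in 22Rv1 cells exposed to test chemicals up to 100 uM final; the 80 h timepoint served as the readout, fitted upward relative to DMSO controls, in biological duplicate.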

Test [10] can be described thus: ATG_M_06_XSP1: Attagene TRANS-FACTORIAL Multi-Species (XSP1) HepG2 Assay for M06 Transcription Factor (Internal Marker) (AID 2283790). The gist of the method:
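This background-control readout tracks M06 reporter mRNA, measured by RT-PCR and capillary electrophoresis. HepG2 cells transiently carrying the GAL4-UAS reporter panel were dosed for 24 h with 3 nM 6-alpha-fluorotestosterone added for partial AR stimulation; increases were scored relative to DMSO.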

A short description of test [11]: ATG_M_61_XSP1: Attagene TRANS-FACTORIAL Multi-Species (XSP1) HepG2 Assay for M61 Transcription Factor (Internal Marker) (AID 2283797). A digest of the protocol:
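Background-control readout: reporter transcripts measured by RT-PCR and capillary electrophoresis 24 h after dosing transiently transfected HepG2 multi-reporter cells, with 3 nM 6-alpha-fluorotestosterone present. Fitted in the positive direction relative to DMSO.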

Test [12] is described as follows: ATG_M_32_XSP1: Attagene TRANS-FACTORIAL Multi-Species (XSP1) HepG2 Assay for M32 Transcription Factor (Internal Marker) (AID 2283799). The gist of the method: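 Reporter transcripts from the M32 internal-control unit measured by RT-PCR, FAM labelling, HpaI digestion and capillary electrophoresis after 24 h compound exposure of transfected HepG2, 3 nM 6-alpha-fluorotestosterone included; DMSO baseline, positive-direction fit.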

Test [13] addresses Peroxisome proliferator-activated receptor gamma (Homo sapiens) (UniProt P37231). The test is described as follows: ATG_hPPARg_XSP1: Attagene TRANS-FACTORIAL Multi-Species (XSP1) HepG2 Assay for human Peroxisome Proliferator-activated Receptor gamma (PPARg) (AID 2283800). A digest of the protocol: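 Reporter mRNA induction, measured by RT-PCR with capillary electrophoresis 24 h after dosing, scored as gain over DMSO. Transfected HepG2 cells express exogenous NR-Gal4 chimeras driving GAL4-UAS reporters; medium includes 3 nM 6-alpha-fluorotestosterone.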

Test [14] has as its target mouse Peroxisome Proliferator-activated Receptor gamma (PPARg), Pparg (gene 19016) (UniProt P37238). The test is described as follows: ATG_mPPARg_XSP1: Attagene TRANS-FACTORIAL Multi-Species (XSP1) HepG2 Assay for mouse Peroxisome Proliferator-activated Receptor gamma (PPARg) (AID 2283802). The gist of the method:
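Readout is reporter mRNA induction, measured by RT-PCR with 6-FAM labelling, HpaI digestion and capillary electrophoresis, 24 h post-dose relative to DMSO. Transient multi-reporter transfection of human HepG2 with mouse PPARg–GAL4 fusion; 3 nM 6-alpha-fluorotestosterone included.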

The target of test [15] is Nuclear receptor subfamily 1 group I member 2 (Mus musculus) (UniProt O54915). The test is described as follows: ATG_mPXR_XSP1: Attagene TRANS-FACTORIAL Multi-Species (XSP1) HepG2 Assay for mouse Pregnane X Receptor (PXR) (AID 2283803). The gist of the method: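 Transiently transfected HepG2 cells expressing a receptor-Gal4 chimera drive a GAL4-UAS reporter; 3 nM 6-alpha-fluorotestosterone included. Reporter mRNA read 24 h post-dose by RT-PCR and capillary electrophoresis; gain of signal relative to DMSO.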
Chain of Nuclear receptor subfamily 1 group I member 2 (Mus musculus) (O54915 whole entry, looked up, the tested form may be a part): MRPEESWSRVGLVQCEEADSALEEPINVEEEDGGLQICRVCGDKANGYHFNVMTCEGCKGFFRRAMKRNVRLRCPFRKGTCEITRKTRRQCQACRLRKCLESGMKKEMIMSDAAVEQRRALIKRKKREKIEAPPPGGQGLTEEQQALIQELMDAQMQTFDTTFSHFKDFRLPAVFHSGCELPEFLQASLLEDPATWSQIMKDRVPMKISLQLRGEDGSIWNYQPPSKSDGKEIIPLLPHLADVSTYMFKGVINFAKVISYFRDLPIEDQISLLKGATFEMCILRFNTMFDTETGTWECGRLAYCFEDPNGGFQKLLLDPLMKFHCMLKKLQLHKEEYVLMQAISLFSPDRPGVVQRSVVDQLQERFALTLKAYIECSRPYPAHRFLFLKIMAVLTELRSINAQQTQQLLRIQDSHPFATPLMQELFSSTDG

Chain of AR (gene 367) (P10275 whole entry, looked up): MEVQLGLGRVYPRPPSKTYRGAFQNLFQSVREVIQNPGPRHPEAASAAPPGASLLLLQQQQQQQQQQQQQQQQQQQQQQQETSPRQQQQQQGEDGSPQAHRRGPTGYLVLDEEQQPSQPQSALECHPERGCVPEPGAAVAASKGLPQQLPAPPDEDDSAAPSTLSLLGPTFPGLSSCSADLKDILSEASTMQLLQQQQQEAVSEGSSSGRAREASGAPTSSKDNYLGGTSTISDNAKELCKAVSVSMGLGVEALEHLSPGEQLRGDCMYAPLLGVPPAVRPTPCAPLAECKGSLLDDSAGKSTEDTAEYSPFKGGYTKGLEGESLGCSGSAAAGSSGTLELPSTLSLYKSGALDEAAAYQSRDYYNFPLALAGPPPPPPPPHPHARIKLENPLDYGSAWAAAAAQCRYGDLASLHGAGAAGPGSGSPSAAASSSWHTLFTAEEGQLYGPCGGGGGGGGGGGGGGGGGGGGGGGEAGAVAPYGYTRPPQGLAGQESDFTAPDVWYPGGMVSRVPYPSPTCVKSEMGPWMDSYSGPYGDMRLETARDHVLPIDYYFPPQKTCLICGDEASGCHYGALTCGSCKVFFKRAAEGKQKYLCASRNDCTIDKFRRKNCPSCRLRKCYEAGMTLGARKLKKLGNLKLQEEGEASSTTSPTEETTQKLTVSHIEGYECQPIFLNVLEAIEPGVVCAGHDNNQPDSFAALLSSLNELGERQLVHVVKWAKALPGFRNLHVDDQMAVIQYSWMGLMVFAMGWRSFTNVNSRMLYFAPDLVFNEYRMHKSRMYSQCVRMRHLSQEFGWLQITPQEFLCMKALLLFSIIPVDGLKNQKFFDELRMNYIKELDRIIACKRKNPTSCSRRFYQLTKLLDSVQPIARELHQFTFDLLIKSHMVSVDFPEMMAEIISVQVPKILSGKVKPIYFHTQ
Chain of mouse Peroxisome Proliferator-activated Receptor gamma (PPARg), Pparg (gene 19016) (P37238 whole entry, looked up, the tested form may be a part): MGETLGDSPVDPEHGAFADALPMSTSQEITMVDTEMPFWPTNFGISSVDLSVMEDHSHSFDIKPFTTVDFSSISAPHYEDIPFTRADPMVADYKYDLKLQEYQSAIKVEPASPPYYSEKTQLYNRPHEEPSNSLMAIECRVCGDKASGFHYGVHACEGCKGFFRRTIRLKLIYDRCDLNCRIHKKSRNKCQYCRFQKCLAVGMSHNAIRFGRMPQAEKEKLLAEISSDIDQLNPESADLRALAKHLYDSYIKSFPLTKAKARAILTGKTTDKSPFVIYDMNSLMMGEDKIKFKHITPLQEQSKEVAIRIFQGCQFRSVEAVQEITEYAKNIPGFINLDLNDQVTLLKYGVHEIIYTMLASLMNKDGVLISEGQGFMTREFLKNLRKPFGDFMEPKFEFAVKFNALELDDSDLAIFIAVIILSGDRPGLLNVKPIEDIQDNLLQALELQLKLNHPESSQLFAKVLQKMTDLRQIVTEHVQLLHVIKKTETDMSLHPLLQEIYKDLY
Chain of Peroxisome proliferator-activated receptor gamma (Homo sapiens) (P37231 whole entry, looked up, the tested form may be a part): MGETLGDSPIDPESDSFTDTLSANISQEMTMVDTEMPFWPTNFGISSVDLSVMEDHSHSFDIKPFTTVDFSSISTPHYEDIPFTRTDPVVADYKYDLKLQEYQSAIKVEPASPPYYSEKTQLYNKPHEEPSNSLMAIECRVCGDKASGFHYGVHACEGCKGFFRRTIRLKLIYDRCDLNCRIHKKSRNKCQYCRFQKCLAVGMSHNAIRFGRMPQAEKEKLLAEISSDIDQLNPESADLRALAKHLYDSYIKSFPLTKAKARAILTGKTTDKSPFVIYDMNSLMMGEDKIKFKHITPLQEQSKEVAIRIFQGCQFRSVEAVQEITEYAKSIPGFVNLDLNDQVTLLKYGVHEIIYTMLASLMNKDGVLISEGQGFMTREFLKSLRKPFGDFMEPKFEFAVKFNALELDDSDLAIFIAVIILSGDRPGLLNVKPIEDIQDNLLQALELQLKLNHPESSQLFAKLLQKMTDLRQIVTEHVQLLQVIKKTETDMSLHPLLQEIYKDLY

On to `C#CC(C)(C)NC(=O)c1cc(Cl)cc(Cl)c1`, for which, in [1], the compound was classed as inactive.
Turning to `CCc1cccc(C)c1N(C(=O)CCl)C(C)COC` (centres undefined), the AC50 (usually the concentration giving half of the maximal activity seen) in test [2] is 4.14 µM (active). Moreover, the outcome in test [3] was inactive.
Consider `CCOP(=S)(OCC)Oc1ccc2c(C)c(Cl)c(=O)oc2c1`, for which the call in test [2] and in test [4] was inactive.
Consider `CCCOCC(=Nc1ccc(Cl)cc1C(F)(F)F)n1ccnc1`, for which the result in test [5], in test [4] and in test [3] was inactive.
Consider `CSC1=N[C@@](C)(c2ccccc2)C(=O)N1Nc1ccccc1`, for which the AC50 in test [6] is 30.1 µM (active).
In the case of `CCOP(=O)(NC(C)C)Oc1ccc(SC)c(C)c1` (centres undefined), in the test with AR (gene 367) [7], the half-maximal activity concentration (AC50) is 40.5 µM (active).
Regarding `O=[N+]([O-])c1cc(C(F)(F)F)c(Cl)c([N+](=O)[O-])c1Nc1ncc(C(F)(F)F)cc1Cl`, the AC50 in test [8] is 3.24 µM (active); in test [6], 16.3 µM (active).
In the case of `CC(COc1ccc(Oc2ccccc2)cc1)Oc1ccccn1` (centres undefined), the result in test [8] and in test [6] was inactive. Besides, the AC50 with AR (gene 367) [7] was 66.3 µM (active).
Take `CCCCOC(=O)c1ccccc1C(=O)O`: the compound was called inactive (in test [8]; with AR (gene 367) [7]).
Turning to `CCOP(=S)(OCC)Oc1cc(C)nc(C(C)C)n1`, the AC50 in [8] is 82 µM (active); in test [6] it was 87.1 µM (active).
In the case of `CC(C)[C@H](C(=O)O[C@H](C#N)c1cccc(Oc2ccccc2)c1)c1ccc(Cl)cc1`, the outcome in [6] was inactive.
`CC(C)=CC1C(C(=O)OCN2C(=O)C3=C(CCCC3)C2=O)C1(C)C` (centres undefined): the outcome in the test with AR (gene 367) [9] was inactive. In the test with AR (gene 367) [7], the AC50 is 69.8 µM (active).
Turning to `C[N+]1(C)CCCCC1`, the result in test [6] was inactive.
For `CSc1nc(NC(C)C)nc(NC(C)C)n1`, the compound was called inactive in [8] and in test [6].
Regarding `CSc1nnc(C(C)(C)C)c(=O)n1N`, the compound was called inactive in test [8] and in test [6].
As for `CON=C(C(=O)OC)c1ccccc1CON=C(C)c1cccc(C(F)(F)F)c1`, the AC50 in test [8] is 90.5 µM (active). The result in test [6] was inactive.
As for `CN(C)C(=O)Nc1cccc(C(F)(F)F)c1`, the outcome in test [8] and in [6] was inactive.
Regarding `Cc1nn(-c2cc(NS(C)(=O)=O)c(Cl)cc2Cl)c(=O)n1C(F)F`, the outcome (with AR (gene 367) [9]; in [6]) was inactive.
Take `COc1ccc(C(=CC(=O)N2CCOCC2)c2ccc(Cl)cc2)cc1OC`: the outcome in test [8] was inactive. Moreover, the AC50 with AR (gene 367) [7] was 15.8 µM (active).
On to `CCCSP(=O)(OCC)SCCC`, for which the AC50 with AR (gene 367) [7] was 34 µM (active).
For `CCC(=NOC/C=C/Cl)C1=C(O)CC(C2CCOCC2)CC1=O` (centres undefined), the compound was called inactive in test [8] and in test [6].
With `FC(F)C(F)(F)OCC(Cn1cncn1)c1ccc(Cl)cc1Cl` (centres undefined), the AC50 in test [8] is 75.7 µM (active). Further, the outcome in [6] was inactive.
With `Nc1c(Cl)cc([N+](=O)[O-])cc1Cl`, the AC50 with AR (gene 367) [7] was 50 µM (active).
On to `CCc1cccc(CC)c1N(COC)C(=O)CCl`, for which the compound was classed as inactive in test [8]. Besides, in the test with AR (gene 367) [7], the AC50 is 63.9 µM (active).
Consider `CC(C1CC1)C(O)(Cn1cncn1)c1ccc(Cl)cc1` (centres undefined), for which the call in test [8] and in [6] was inactive.
As for `CCC(=O)Nc1ccc(Cl)c(Cl)c1`, in the test with AR (gene 367) [7], the AC50 was 20 µM (active).
With `C#CCC1=C(C)C(OC(=O)C2C(C=C(C)C)C2(C)C)CC1=O` (centres undefined), the AC50 in [8] is 49.8 µM (active); in test [13] it was 27.2 µM (active); in [14] it was 26.7 µM (active); in [15] it was 0.32 µM (active). In addition, the outcome in test [2], in test [10], in test [11] and in test [12] was inactive.
Regarding `Cc1ccn2nc(S(=O)(=O)Nc3c(F)cccc3F)nc2n1`, the outcome in test [6] was inactive.
As for `CCOC(=O)COc1cc(-c2nn(C)c(OC(F)F)c2Cl)c(F)cc1Cl`, in test [8], the result was inactive. Besides, the concentration at half-maximal activity (AC50) with AR (gene 367) [7] is 28.1 µM (active).
In the case of `CN(C)[C@@H]1C(=O)C(C(N)=O)=C(O)[C@@]2(O)C(=O)C3=C(O)c4c(O)cccc4[C@@](C)(O)[C@H]3[C@H](O)[C@@H]12`, in test [6], the half-maximal activity concentration (AC50) was 50 µM (active).
With `CCOP(=S)(OCC)SCCSCC`, the result in [6] was inactive.
In the case of `CCCOc1nn(C(=O)NS(=O)(=O)c2ccccc2C(=O)OC)c(=O)n1C`, the compound was classed as inactive with AR (gene 367) [9] and with AR (gene 367) [7].
In the case of `CNc1cnn(-c2cccc(C(F)(F)F)c2)c(=O)c1Cl`, the result in test [6] was inactive.
For `C[Si](Cn1cncn1)(c1ccc(F)cc1)c1ccc(F)cc1`, the figures for the AC50 in test [8] and in test [6] were 76.2 µM (active) and 80.6 µM (active), respectively.
`CCCCOC(=O)[C@@H](C)Oc1ccc(Oc2ccc(C#N)cc2F)cc1`: the compound was classed as inactive in test [8]. The half-maximal activity concentration (AC50) in test [6] is 93.9 µM (active).
In the case of `N#CSCSC#N`, the AC50 was 6.97 µM (active) in test [8], 20.5 µM (active) in test [6] and 11.7 µM (active) with AR (gene 367) [7].
